Measured values published in PubChem BioAssay (NCI).
The panel holds about 83,000 compounds, 20% with a hit somewhere; the sample as a whole holds those more often.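 Single-dose data. Exposure time 48 hours. Values below 10 considered active.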 Unmarked numbers belong to inactive results. Calls of active or inactive are those of the source.

The compounds below were run on M14 melanoma (assay: NCI-60 one-dose screen, 48 h (100 = growth as untreated, 0 = no growth, -100 = all killed)). Settings: 10 µM.

| Structure (SMILES) | growth |
| --- | --- |
| COc1ccc2oc(=O)cc(C(c3ccc[nH]3)c3ccc[nH]3)c2c1 | 8.91% (active) |
| CCCN(CCC)CCCNC(=O)c1cc2c(-c3ccc(OC)c(OC)c3)nn(C)c2s1 | 9.55% (active) |
| N#Cc1c(-c2ccccc2)nc(SCC(=O)N2CCOCC2)[nH]c1=O | 100% |
| COc1ccc(NC(=O)c2sc3nc4c(cc3c2N)C(O)CCC4)cc1 (stereo not drawn) | 101% |
| COc1cccc2c1O/C(=C\c1ccc([N+](=O)[O-])s1)C2=O | 48.1% |
| N#Cc1cnc2ccc(NCc3cnc[nH]3)cc2c1Nc1ccc(F)c(Cl)c1 | 72.1% |
| O=C1/C(=C/c2ccc(O)cc2)Oc2ccc(Cl)cc21 | 93.9% |
| Cc1ccc([P+](Cc2ccccc2)(c2ccccc2)c2ccccc2)cc1 | 3.22% (active) |
| CCOC(=O)c1c(C)n(-c2ccc(Cl)cc2)c2ccc(OC(=O)/C=C/c3ccccc3)cc12 | 83.1% |
| O=C(O)CCCN1C(=O)NC2(C1=O)c1ccccc1-c1ccccc12 | 103% |
| Cc1cc(C)c2nc(C)c(C)[n+]([O-])c2c1 | 102% |
| CCOC(=O)c1sc(Nc2ncccn2)nc1-c1ccccn1 | 81.9% |
| COc1ccc(-c2[nH]ncc2/C=C/c2cc(C(F)(F)F)[nH]c(=O)n2)cc1 | 98.7% |
| COc1ccc(-c2nc(-c3nc4ccc(C)cc4[nH]3)c3ccccn23)cc1 | 46.5% |
| CC(Oc1ccc(Cl)cc1)c1ccccc1 (stereo not drawn) | 101% |
| CCCCCCCCCCN=C(c1ccc(N(C)C)cc1)c1ccc(N(C)C)cc1 | -18% (active) |
| c1ccc(COCC[P+](c2ccccc2)(c2ccccc2)c2ccccc2)cc1 | 10.9% |
| COCCOC(=O)NC(=O)Nc1ccc(/C(=N/O)c2ccc(Cl)cc2)cc1 | 3.73% (active) |
| O=C(O)c1ccc(CNc2ccc(C(=O)CCl)cc2)cc1 | 105% |

| Structure (SMILES) | growth |
| --- | --- |
| CC(C)C[C@H](NC(=O)CCn1ccc2ccccc2c1=O)B(O)O | 38% |
| COc1cc(CSc2nc3ccc(Cl)cc3c(=O)n2Cc2ccccc2)cc(OC)c1OC | 35.4% |
| c1ccc(CNc2nc(Nc3ccc(-c4nc5ccccc5[nH]4)cc3)c3cn[nH]c3n2)cc1 | -34.6% (active) |
| CCCCCCCCCCCC(=O)NCCCN(C)C | 98.1% |
| CCCc1c(C)nc2scc(-c3ccc(Cl)cc3)n2c1=O | 107% |
| COc1ccc(/C=C2\SC(=S)N(CCCN3CCOCC3)C2=O)c(OC)c1 | 95.6% |
| CCCCN(CCCC)c1ccc(C(=NC(C)CCCN(CC)CC)c2ccc(N(C)C)cc2)cc1 (stereo not drawn) | -83% (active) |
| CCN(CC)CCOC(=O)c1ccc(N=Nc2ccc(O)c(OC)c2)cc1 | 103% |
| CCc1ccc(-c2nnc(COc3ccc(-c4nc5ccc(C)cc5[nH]4)cc3OC)o2)cc1 | 49.5% |
| COc1cc(-c2nc3ccc(C)cc3[nH]2)ccc1OCc1nnc(-c2ccc(CC(C)C)cc2)o1 | 104% |
| O=C(Nc1cccc(F)c1)Nc1cccc(Cl)c1 | 100% |
| CCCCOCCOCCOCc1cc2c(cc1Br)OCO2 | 110% |
| CC(C)(C)c1ccc(OCCCCCCN2CCNCC2)cc1 | 22.6% |
| O/N=C1\CCC2CCCCC2C1 (stereo not drawn) | 102% |
| O=c1cc(CSc2nnc(-c3ccccc3)n2-c2ccc(F)cc2)c2ccc3ccccc3c2o1 | 102% |
| CC(C)C[C@H](NC(=O)Cn1ccc2ccccc2c1=O)B(O)O | 56% |
| COc1ccc(-c2nc(-c3nc4ccc(OC)cc4[nH]3)c3ccccn23)cc1 | 77.5% |
| CCn1nc(-c2ccccn2)c2cccnc2c1=S | 65% |
| CNC(=O)c1cc(Oc2ccc(NC(=O)Nc3ccc(Cl)c(OC(C)C)c3)c(F)c2)ccn1 | 36.1% |
